Screening results deposited in PubChem BioAssay by National Center for Advancing Translational Sciences (NCATS).
Sampled rows, rich in hits. Any-hit rate of the full collection: about 22%.
Shiga inhibitor – Shiga toxin inhibition; Vero cells, Shiga toxin protein synthesis inhibition reporter; inhibition, % at 38.7 µM; actives 9.2% (n = 290,000); in the data active = inhibition mostly above about 28%, no sharp cut-off; inactive = mostly below about 43%
LmPK inhibitor – blocks Leishmania mexicana pyruvate kinase activity; Q27686; purified LmPK, Kinase-Glo ATP luminescence, 1 h; Potency, µM (series often up to 57.5 µM), most hits filed as inhibitors; actives 0.37% (n = 290,000)
Target sequence (Q27686 whole entry, looked up): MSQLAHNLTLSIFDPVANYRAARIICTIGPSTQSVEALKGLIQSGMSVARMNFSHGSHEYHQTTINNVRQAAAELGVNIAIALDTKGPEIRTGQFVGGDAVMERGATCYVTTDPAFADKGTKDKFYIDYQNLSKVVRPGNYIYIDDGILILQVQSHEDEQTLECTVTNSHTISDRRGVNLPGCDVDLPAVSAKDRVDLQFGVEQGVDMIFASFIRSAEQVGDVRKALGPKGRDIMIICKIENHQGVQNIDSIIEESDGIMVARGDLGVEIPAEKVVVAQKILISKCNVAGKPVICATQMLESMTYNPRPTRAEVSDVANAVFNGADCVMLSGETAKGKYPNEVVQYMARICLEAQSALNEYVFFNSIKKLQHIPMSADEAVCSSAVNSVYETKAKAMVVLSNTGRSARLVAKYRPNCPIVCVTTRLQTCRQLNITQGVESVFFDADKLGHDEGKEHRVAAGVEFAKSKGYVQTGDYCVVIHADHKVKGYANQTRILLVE
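qHTS format; LmPK 0.1 nM; substrates PEP 0.5 mM and ADP 0.1 mM. One-hour room-temperature incubation, then coupled luciferase luminescence; 0.5 nM enzyme wells mark activation.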
Cycloheximide cs – counter-screen for Shiga toxin inhibitors: cycloheximide protein synthesis inhibition | cell reporter, cycloheximide protein synthesis inhibition counterscreen | max response, % | actives 12% (n = 300,000) | AID 2314; in the data active = max response mostly above about 13%, no sharp cut-off; inactive = mostly below about 14%; note: read at 38.3 µM for the half of the compounds with a filed dose
Pf growth 48h – P. falciparum growth inhibition at 48 hours (one generation); P. falciparum luciferase growth in erythrocytes, 48 h; Potency, µM (highest dose often 28.7 µM), usual class: inhibitors; actives 5.9% (n = 310,000); AID 504832
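Luciferase-expressing parasites in RBCs, 2% Hct / 0.1% parasitemia final; RPMI 1640 + 0.5% Albumax; 37 C, 5% CO2, one generation; luminescence read-out, lower signal = inhibition.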
Pf growth 96h – P. falciparum growth inhibition at 96 hours; P. falciparum luciferase reporter growth, 96 h; AID 504834; actives 6.9% (n = 320,000); Potency, µM (highest dose often 28.7 µM), usual class: inhibitors
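Delayed-death screen, second-generation endpoint: infected erythrocytes, 2% hematocrit, 0.05% parasitemia final; 96 hours at 37 C, 5% CO2; luciferase detection reagent; luminescence decrease equals reduced growth.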
Hits are given with their value; 0 = inactive; ? = inconclusive; - = not tested or not shown; [ ] = remark or other dose. Unless noted, calls come from the whole dose curve; as a rule, active = well fitted inhibition curve with a large enough effect; inconclusive = small, poorly fitted or top-dose-only effect, or another doubt; inactive = no such curve, though single readings can be large or run the other way.

SMILES | Shiga inhibitor | LmPK inhibitor | Cycloheximide cs | Pf growth 48h | Pf growth 96h
O=C(Nc1nnc(C2CC2)o1)c1ccc(S(=O)(=O)N2CCCCC2)cc1 | 0 | 0 | 0 | ? | 17µM
Cc1ccc(S(=O)(=O)Nc2ccc3nc(C)sc3c2)cc1 | 0 | 0 | 0 | ? | 0
COc1ccc(-n2cc3c(-c4cccc(Br)c4)nnc(C)c3n2)cc1 | 0 | 0 | 0 | ? | ?
COc1ccc(CNS(=O)(=O)c2ccc(Br)s2)cc1 | 0 | 0 | 0 | 0 | 0
Fc1cccc(Cn2cc(C(=S)N3CCOCC3)c3ccccc32)c1 | 0 | 0 | 0 | ? | 0
COc1cccc(CNC(=O)c2cc(S(=O)(=O)N3CCOCC3)cn2C)c1 | 0 | 0 | 0 | 0 | ?
Cc1ccc(NC(=S)N2CCC(N(C)CC3CCCO3)CC2)cc1C (configuration not stated) | 0 | 0 | 0 | 0 | 1.5µM
O=C(Nc1ccc2nc(C3CC3)n(Cc3ccc(F)cc3)c(=O)c2c1)c1ccco1 | 0 | 0 | 0 | 1.9µM | -
O=C(Nc1nc2ccc(F)cc2s1)c1cccc(S(=O)(=O)N2CCc3ccccc32)c1 | 0 | 0 | 24 | 0 | ?
O=C(Nc1ccncc1)c1ccccc1Cl | 37 | 0 | 0 | 0 | ?
O=C(CSc1nnc(CNc2ccccc2)o1)c1ccc2c(c1)OCCO2 | 0 | 0 | 0 | 0 | 0
CN1CCC(Oc2ccccc2Sc2ccccc2)CC1 | 0 | 0 | 0 | ? | 13µM
Cc1cccnc1NC(=O)CCNC(=O)c1ccc(Br)cc1 | 0 | 0 | 0 | 0 | 0
OCC[C@H]1C[C@H](O)[C@@H](O)[C@@]2(CCc3ccccc3O2)O1 | - | - | - | 0 | 0
CCOC(=O)c1c(/N=C/N(C)C)sc(C=O)c1-c1ccccc1 | 0 | 0 | 0 | 0 | 0
O=C(NCc1ccccc1Cl)C1CCN(C(=O)c2ccco2)CC1 | 0 | 0 | 0 | 0 | ?
CC(C)(C)c1cc(C(=O)Nc2cccnc2)cc(C(=O)Nc2cccnc2)c1 | 0 | 0 | 0 | - | 0.828µM
COC(=O)c1cc(C(=O)Nc2ccc(S(N)(=O)=O)cc2)cc([N+](=O)[O-])c1 | 0 | 0 | 0 | 0 | 0
COc1ccc(C)cc1Nc1n[n+](-c2ccccc2)c(-c2ccc(N(C)C)cc2)s1 | 0 | 0 | 0 | 2.6µM | 2.1µM
C=C(C)COc1ccc(-c2nc(N)ncc2-c2ccc(OC)cc2)c(O)c1 | 0 | 0 | 0 | ? | 0
Cc1cc2n(n1)SC(Nc1ccc(F)cc1)N2 (configuration not stated) | 41.0 | 0 | 12.8 | 0 | 0
CC(C)(C)c1nnc(NC(=O)c2ccc3c(c2)OCO3)s1 | 169.8 | 0 | 39.5 | 0 | 0
COc1ccc(N(C)C(=O)C2CCN(S(=O)(=O)c3cccc4nonc34)CC2)cc1 | 0 | 0 | 0 | 0 | 0
Cc1ccsc1C(=O)OC(C)C(=O)NC1CCCCC1C (configuration not stated) | - | - | - | 0 | 0
COc1ccc(C2=CSC3=NNC4(CCCCC4)NN23)cc1 | 102.5 | 0 | 34.7 | ? | ?
SMILES | Shiga inhibitor | LmPK inhibitor | Cycloheximide cs | Pf growth 48h | Pf growth 96h
Cc1ccc(Cl)cc1NC(=S)N/N=C/c1cccc2ccccc12 | 0 | 0 | 0 | 2.1µM | ?
O=C1C=C(c2ccc(Cl)c(C(F)(F)F)c2)C[C@@H](c2ccc3c(c2)OCO3)C1 | - | - | - | ? | 0
Cc1nc(N2CCCCC2)c2sc(=S)n(C)c2n1 | 0 | 0 | 0 | 0 | ?
C#CCOCCOCCOCCNc1nc(N2CCN(C(=O)CCCCCCCCCCNC(=O)[C@H]([C@@H](C)CC)n3cc(CCCCN=C(N)N)nn3)CC2)nc(N2CCN(C(=O)CCCCCCCCCCNC(=O)[C@H](CCCCN)n3cc(C[C@@H](C)CC)nn3)CC2)n1 | - | - | - | 9.28µM | 5.22µM
Cc1cccc(OCC(=O)O/N=C(\N)c2ccccn2)c1 | 62.5 | 0 | 51.6 | 0 | 0
Cn1ncc2c(Nc3cccc(Cl)c3)nc(Nc3cccc(Cl)c3)nc21 | 0 | 0 | 0 | 1.7µM | 2.9µM
CC(C)(C)OC(=O)N1CCC[C@H]1C(=O)N/N=C/c1cccc2nccnc12 | 0 | 0 | 0 | 14.7µM | ?
